The supplement of paper PMC11732987, “Enantioselective OTUD7B fragment discovery through chemoproteomics screening and high-throughput optimisation” (Communications Chemistry, 2025)

Experiments:
Assay in all cases: log2 ratio of Biotin-Ahx-Ub-VS probe labelling (compound/DMSO); higher = less target engagement, active = hit call of the paper (q ≤ 0.05, log2 ratio ≤ -1)
Conditions in all cases: treatment time: 3 h
[1] = compound: CCC1N(CCc2sccc12)C(=O)CCl
In short: (§1)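 DUBs in HEK293T lysate were labelled with Biotin-Ahx-Ub-VS (0.5 µM final, 1 h) after a 3 h treatment with compound at 50 or 200 µM or with DMSO, done in triplicate on 495 µg of lysate per sample. NeutrAvidin-enriched proteins were digested with LysC and trypsin and run by diaPASEF LC-MS/MS. Median-normalised label-free quantities gave average base-two log ratios of compound to DMSO by unpaired t-test, restricted to proteins with at least 2 unique peptides.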

[2] = compound: CN1c2ccccc2C(CS1(=O)=O)NC(=O)CCl
In short: as §1

[3] = compound: Cl.ClCC(=O)N1CCc2ncncc2C1
In short: as §1

[4] = compound: Cl.Cn1ncc2C(CCCc12)NC(=O)CCl
In short: as §1

[5] = compound: ClCC(=O)NC1CCOc2ccccc12
In short: as §1

[6] = compound: ClCC(=O)NC1CCCc2ccccc12
In short: (§2)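 Spectronaut label-free, global-median-normalised protein quantities underlie these values, which are average ratios of compound to vehicle from an unpaired t-test. They are reported as log2 and include only proteins identified by two or more unique peptides. Samples of HEK293T lysate (495 µg) were treated in triplicate with a compound concentration series or vehicle for 3 h, then labelled with Biotin-Ahx-Ub-VS at 0.5 µM final for 1 h before NeutrAvidin enrichment, LysC and trypsin digestion, and diaPASEF LC-MS/MS.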

[7] = compound: ClCC(=O)N[C@@H]1CCCc2ccccc12
In short: as §2

[8] = compound: ClCC(=O)N[C@H]1CCCc2ccccc12
In short: as §2

[9] = compound: CCC1N(CCc2cc(OC)c(Cl)cc12)C(=O)CCl
In short: as §1

[10] = compound: CCCC1N(CCc2cc(OC)c(OC)cc12)C(=O)CCl
In short: as §1

[11] = compound: CN(Cc1cccc(Br)c1)C(=O)CCl
In short: as §1

[12] = compound: CN(Cc1cccc(OCc2ccccc2C)c1)C(=O)CCl
In short: as §1

[13] = compound: CN(Cc1ccccc1)C(=O)CCl
In short: as §1

[14] = compound: COc1ccc(CN(C)C(=O)CCl)cc1
In short: as §1

[15] = compound: COc1cccc(CN(CCCc2ccccc2)C(=O)CCl)c1
In short: as §1

[16] = compound: ClCC(=O)N1CCc2cc(Cl)c(Cl)cc2C1
In short: as §1

[17] = compound: ClCC(=O)N1CCc2nc(ncc2C1)-c1ccccc1
In short: as §1

[18] = compound: ClCC(=O)N1CCc2nocc2C1
In short: as §1

[19] = compound: ClCC(=O)N1CCc2scc(Br)c2C1
In short: as §1

[20] = compound: ClCC(=O)NC(C1CCCC1)c1cccs1
In short: as §1

Measured: log2 ratio of Biotin-Ahx-Ub-VS probe labelling

USP39 (UniProt Q53GS9)
Sequence of UniProt Q53GS9 (Q53GS9 whole entry): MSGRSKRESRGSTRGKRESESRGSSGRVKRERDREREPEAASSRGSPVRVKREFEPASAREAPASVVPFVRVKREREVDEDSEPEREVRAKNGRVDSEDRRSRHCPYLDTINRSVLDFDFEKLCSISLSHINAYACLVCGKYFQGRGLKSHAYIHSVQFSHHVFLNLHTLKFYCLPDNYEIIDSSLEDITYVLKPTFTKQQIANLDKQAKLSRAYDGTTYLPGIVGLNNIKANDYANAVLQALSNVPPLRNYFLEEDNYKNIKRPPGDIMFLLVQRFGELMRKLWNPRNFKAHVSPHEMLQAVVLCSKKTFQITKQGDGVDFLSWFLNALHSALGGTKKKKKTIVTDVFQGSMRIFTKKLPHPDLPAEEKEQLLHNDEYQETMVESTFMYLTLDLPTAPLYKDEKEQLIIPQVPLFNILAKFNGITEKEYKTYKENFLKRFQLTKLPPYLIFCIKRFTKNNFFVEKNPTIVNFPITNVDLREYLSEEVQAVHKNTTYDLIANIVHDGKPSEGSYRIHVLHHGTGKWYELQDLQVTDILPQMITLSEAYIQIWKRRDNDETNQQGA
inactive: [1]; compound concentration: 50uM 0.0546 | [1]; compound concentration: 200uM -0.102 | [2]; compound concentration: 50uM -0.157 | [2]; compound concentration: 200uM -0.0618 | [3]; compound concentration: 50uM 0.0365 | [3]; compound concentration: 200uM -0.18 | [4]; compound concentration: 50uM 0.0136 | [4]; compound concentration: 200uM -0.0545 | [5]; compound concentration: 50uM 0.225 | [5]; compound concentration: 200uM -0.157 | [6]; compound concentration: 0.78uM -0.0849 | [6]; compound concentration: 1.56uM 0.00415 | [6]; compound concentration: 3.13uM -0.107 | [6]; compound concentration: 6.25uM -0.121 | [6]; compound concentration: 12.5uM -0.133 | [6]; compound concentration: 25uM -0.219 | [6]; compound concentration: 50uM -0.32 | [6]; compound concentration: 100uM -0.0966 | [6]; compound concentration: 200uM -0.188 | [7]; compound concentration: 0.78uM -0.138 | [7]; compound concentration: 1.56uM -0.0134 | [7]; compound concentration: 3.13uM 0.0533 | [7]; compound concentration: 6.25uM -0.0819 | [7]; compound concentration: 12.5uM -0.132 | [7]; compound concentration: 25uM -0.181 | [7]; compound concentration: 50uM -0.277 | [7]; compound concentration: 100uM -0.108 | [7]; compound concentration: 200uM -0.208 | [8]; compound concentration: 0.78uM 0.0296 | [8]; compound concentration: 1.56uM -0.22 | [8]; compound concentration: 3.13uM -0.0221 | [8]; compound concentration: 6.25uM -0.000844 | [8]; compound concentration: 12.5uM -0.0179 | [8]; compound concentration: 25uM -0.167 | [8]; compound concentration: 50uM -0.0419 | [8]; compound concentration: 100uM -0.206 | [8]; compound concentration: 200uM -0.187 | [9]; compound concentration: 50uM 0.209 | [9]; compound concentration: 200uM 0.0808 | [10]; compound concentration: 50uM -0.0814 | [10]; compound concentration: 200uM -0.0567 | [11]; compound concentration: 50uM 0.105 | [11]; compound concentration: 200uM -0.535 | [12]; compound concentration: 50uM -0.137 | [12]; compound concentration: 200uM 0.0162 | [13]; compound concentration: 50uM -0.0746 | [13]; compound concentration: 200uM 0.0651 | [14]; compound concentration: 50uM 0.011 | [14]; compound concentration: 200uM -0.086 | [15]; compound concentration: 50uM 0.17 | [15]; compound concentration: 200uM 0.063 | [16]; compound concentration: 50uM 0.017 | [16]; compound concentration: 200uM -0.298 | [17]; compound concentration: 50uM 0.044 | [17]; compound concentration: 200uM 0.117 | [18]; compound concentration: 50uM -0.102 | [18]; compound concentration: 200uM -0.0827 | [19]; compound concentration: 50uM -0.0611 | [19]; compound concentration: 200uM -0.272 | [20]; compound concentration: 50uM 0.165 | [20]; compound concentration: 200uM 0.014
